Inconclusive results are not listed. Active and inactive are the calls of the source. The calls were made as follows, unless noted: active = hit-call score of the fitted dose curve at least 0.9, where 1 is the maximum; inconclusive = response in the unintended direction; inactive = score below 0.9.
How the values were obtained:
[1] = molecular target: Estrogen-related receptor gamma (Homo sapiens) (UniProt P62508); experiment: ATG_ERRg_TRANS: Attagene TRANS-FACTORIAL HepG2 Assay for human Estrogen-Related Receptor gamma (ERRg) (AID 2282977); conditions: HepG2 Attagene TRANS reporter, ERRg transactivation;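 also: hits increase reporter signal over DMSO so potencies reflect activators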
In short: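 Transient HepG2 transfectants, 24 h compound exposure, GAL4-UAS reporter mRNA by RT-PCR/6-FAM labelling/capillary electrophoresis; positive direction vs DMSO.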

[2] = molecular target: Oxysterols receptor LXR-alpha (Homo sapiens) (UniProt Q13133); experiment: ATG_LXRa_TRANS: Attagene TRANS-FACTORIAL HepG2 Assay for human Liver X Receptor alpha (LXRa) (AID 2282980); conditions: HepG2 Attagene TRANS reporter, LXRa transactivation
In short: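 Transient HepG2 transfectants, 24 h dosing, RT-PCR/CE mRNA reporter quantitation; gain-of-signal vs DMSO.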

[3] = molecular target: Oxysterols receptor LXR-beta (Homo sapiens) (UniProt P55055); experiment: ATG_LXRb_TRANS: Attagene TRANS-FACTORIAL HepG2 Assay for human Liver X Receptor beta (LXRb) (AID 2282981); conditions: HepG2 Attagene TRANS GAL4-LXRb reporter, mRNA
In short: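 Cells: HepG2, transiently transfected with GAL4-UAS reporter units plus LXRb-Gal4 fusion. Treatment: 24 h. Detection: reporter mRNA by RT-PCR, 6-FAM labelling, HpaI digestion, capillary electrophoresis.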

[4] = ATG_M_32_TRANS: Attagene TRANS-FACTORIAL HepG2 Assay for M32 Transcription Factor (Internal Marker) (AID 2282984); conditions: HepG2 Attagene TRANS M32 internal marker reporter
In short: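 Using transiently transfected HepG2 cells exposed to test chemicals for 24 h, reporter transcripts are converted to labelled cDNA fragments and quantified by capillary electrophoresis. DMSO defines the activity baseline.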

[5] = molecular target: Nuclear receptor subfamily 4 group A member 2 (Homo sapiens) (UniProt P43354); experiment: ATG_NURR1_TRANS: Attagene TRANS-FACTORIAL HepG2 Assay for human Nuclear Receptor Related Protein 1 (NURR1) (AID 2282985); conditions: HepG2 Attagene TRANS reporter, mRNA readout
In short: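 Cells: HepG2, transiently transfected. Exposure: 24 h. Detection: fluorescence of labelled RT-PCR products separated by capillary electrophoresis; upward fit versus DMSO.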

[6] = molecular target: Transcriptional activator Myb (Homo sapiens) (UniProt P10242); experiment: ATG_Myb_CIS: Attagene CIS-FACTORIAL HepG2 Assay for human Myeloblastosis (Myb) Proto-Oncogene Transcription Factor (AID 2282986; active = hit-call score of the fitted dose curve at least 0.9, where 1 is the maximum; inactive = score below 0.9); conditions: HepG2 Attagene CIS-FACTORIAL Myb reporter transcription; actives raise or lower the signal
In short: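 Reporter transcript levels, quantified by fluorescent RT-PCR and capillary electrophoresis, serve as the read-out. Transfected HepG2 cells carrying cis-promoter reporter units are dosed for 24 hours, and curves are fitted bidirectionally against DMSO controls.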

[7] = molecular target: Glucocorticoid receptor (Homo sapiens) (UniProt P04150); experiment: ATG_GR_TRANS: Attagene TRANS-FACTORIAL HepG2 Assay for human Glucocorticoid Receptor (GR) (AID 2282978); conditions: HepG2 Attagene TRANS GR reporter, mRNA transcription;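 also: activators score as hits since higher reporter transcript over DMSO is fitted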
In short: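 Fluorescent capillary-electrophoresis quantitation of reporter mRNA is the readout, taken 24 h after dosing human HepG2 cells carrying transiently transfected GAL4-UAS reporter units activated by chimeric NR-GAL4 fusions; activity scored as induction over DMSO.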

[8] = molecular target: Bile acid receptor (Homo sapiens) (UniProt Q96RI1); experiment: ATG_FXR_TRANS: Attagene TRANS-FACTORIAL HepG2 Assay for Farnesoid X Receptor (FXR) (AID 2282979); conditions: HepG2 Attagene TRANS FXR-GAL4 reporter transcription;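 also: hits raise reporter mRNA above DMSO so AC50 marks FXR activation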
In short: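 Chimeric FXR-GAL4 activity in transiently transfected human HepG2 liver cells is scored as induction of reporter mRNA after 24 h of dosing. Detection uses RT-PCR with fluorescent labelling and capillary electrophoresis, with DMSO serving as baseline.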

[9] = ATG_M_06_TRANS: Attagene TRANS-FACTORIAL HepG2 Assay for M06 Transcription Factor (Internal Marker) (AID 2282983); conditions: HepG2 Attagene TRANS M06 internal marker reporter
In short: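 Measured by capillary electrophoresis of fluorescently labelled RT-PCR products, this endpoint reflects reporter mRNA in HepG2 cells harbouring exogenous NR-GAL4 reporter constructs after 24 h exposure, with DMSO as baseline.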

[10] = molecular target: Hepatocyte nuclear factor 4-alpha (Homo sapiens) (UniProt P41235); experiment: ATG_HNF4a_TRANS: Attagene TRANS-FACTORIAL HepG2 Assay for human Hepatocyte Nuclear Factor 4 alpha (HNF4a) (AID 2282982); conditions: HepG2 HNF4a transactivation reporter, mRNA readout
In short: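 Transfected HepG2 reporter cells are dosed for 24 h; reporter RNA is reverse-transcribed, amplified, fluorescently labelled and HpaI-digested before CE sizing. Positive-direction fit against DMSO.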

Chain of Estrogen-related receptor gamma (Homo sapiens) (P62508 whole entry, looked up, the tested form may be a part): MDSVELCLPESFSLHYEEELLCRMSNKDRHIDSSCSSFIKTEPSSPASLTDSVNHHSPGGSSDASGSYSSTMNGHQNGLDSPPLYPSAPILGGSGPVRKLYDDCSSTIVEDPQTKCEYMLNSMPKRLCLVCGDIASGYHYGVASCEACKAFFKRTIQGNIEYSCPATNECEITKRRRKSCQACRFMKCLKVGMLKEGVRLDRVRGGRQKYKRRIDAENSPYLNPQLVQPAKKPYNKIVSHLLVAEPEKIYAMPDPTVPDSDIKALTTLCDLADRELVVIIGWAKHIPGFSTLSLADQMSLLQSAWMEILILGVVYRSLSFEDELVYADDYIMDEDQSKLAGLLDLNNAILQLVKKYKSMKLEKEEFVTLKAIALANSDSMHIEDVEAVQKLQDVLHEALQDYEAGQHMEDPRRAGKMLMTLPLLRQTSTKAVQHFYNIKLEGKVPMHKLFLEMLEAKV
Chain of Oxysterols receptor LXR-beta (Homo sapiens) (P55055 whole entry, looked up, the tested form may be a part): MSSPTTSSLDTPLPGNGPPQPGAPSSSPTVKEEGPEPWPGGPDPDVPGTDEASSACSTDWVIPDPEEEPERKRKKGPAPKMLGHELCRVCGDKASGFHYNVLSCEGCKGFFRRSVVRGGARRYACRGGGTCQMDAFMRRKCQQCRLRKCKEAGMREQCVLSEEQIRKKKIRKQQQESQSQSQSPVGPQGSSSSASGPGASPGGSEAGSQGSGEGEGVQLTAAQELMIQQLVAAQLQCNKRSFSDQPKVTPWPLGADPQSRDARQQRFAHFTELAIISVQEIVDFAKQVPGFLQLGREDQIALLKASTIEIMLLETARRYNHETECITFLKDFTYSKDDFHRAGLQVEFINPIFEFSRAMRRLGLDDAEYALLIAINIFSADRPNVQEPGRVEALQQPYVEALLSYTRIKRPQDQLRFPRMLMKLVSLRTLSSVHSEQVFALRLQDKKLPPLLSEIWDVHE
Chain of Nuclear receptor subfamily 4 group A member 2 (Homo sapiens) (P43354 whole entry, looked up): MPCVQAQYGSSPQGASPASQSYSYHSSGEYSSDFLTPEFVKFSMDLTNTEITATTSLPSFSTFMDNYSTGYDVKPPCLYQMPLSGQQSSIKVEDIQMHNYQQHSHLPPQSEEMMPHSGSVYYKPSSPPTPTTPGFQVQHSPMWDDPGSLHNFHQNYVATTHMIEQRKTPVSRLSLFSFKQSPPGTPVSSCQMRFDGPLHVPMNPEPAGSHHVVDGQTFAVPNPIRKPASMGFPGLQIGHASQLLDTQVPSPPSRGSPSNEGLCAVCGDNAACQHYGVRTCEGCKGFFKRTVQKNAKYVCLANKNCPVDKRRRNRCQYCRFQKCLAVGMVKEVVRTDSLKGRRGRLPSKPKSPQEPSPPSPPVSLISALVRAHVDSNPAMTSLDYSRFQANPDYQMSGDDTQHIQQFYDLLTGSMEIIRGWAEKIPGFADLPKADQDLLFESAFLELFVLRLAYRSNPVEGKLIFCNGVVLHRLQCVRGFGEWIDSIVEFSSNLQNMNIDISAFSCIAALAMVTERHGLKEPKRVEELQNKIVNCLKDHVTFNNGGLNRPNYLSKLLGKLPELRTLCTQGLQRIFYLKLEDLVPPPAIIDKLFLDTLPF
Chain of Glucocorticoid receptor (Homo sapiens) (P04150 whole entry, looked up, the tested form may be a part): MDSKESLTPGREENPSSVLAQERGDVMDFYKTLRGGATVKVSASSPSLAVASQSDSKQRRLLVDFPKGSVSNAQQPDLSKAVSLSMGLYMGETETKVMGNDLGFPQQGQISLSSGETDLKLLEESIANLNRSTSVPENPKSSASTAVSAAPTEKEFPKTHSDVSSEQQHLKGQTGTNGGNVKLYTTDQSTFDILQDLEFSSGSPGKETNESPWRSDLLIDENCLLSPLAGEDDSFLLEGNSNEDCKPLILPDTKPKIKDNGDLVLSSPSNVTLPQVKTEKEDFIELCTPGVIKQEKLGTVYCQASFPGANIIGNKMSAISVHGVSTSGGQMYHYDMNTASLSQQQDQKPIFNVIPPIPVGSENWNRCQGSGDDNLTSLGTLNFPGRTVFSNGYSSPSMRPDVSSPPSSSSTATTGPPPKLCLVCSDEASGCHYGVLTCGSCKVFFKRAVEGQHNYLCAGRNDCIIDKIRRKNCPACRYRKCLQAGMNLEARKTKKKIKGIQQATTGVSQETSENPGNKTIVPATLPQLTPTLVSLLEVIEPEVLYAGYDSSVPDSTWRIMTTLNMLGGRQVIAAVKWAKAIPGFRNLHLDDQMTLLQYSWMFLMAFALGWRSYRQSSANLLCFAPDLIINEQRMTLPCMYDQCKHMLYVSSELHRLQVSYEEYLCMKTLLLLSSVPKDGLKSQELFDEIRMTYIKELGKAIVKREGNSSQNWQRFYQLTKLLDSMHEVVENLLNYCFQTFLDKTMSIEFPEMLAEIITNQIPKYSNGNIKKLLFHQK
Chain of Hepatocyte nuclear factor 4-alpha (Homo sapiens) (P41235 whole entry, looked up): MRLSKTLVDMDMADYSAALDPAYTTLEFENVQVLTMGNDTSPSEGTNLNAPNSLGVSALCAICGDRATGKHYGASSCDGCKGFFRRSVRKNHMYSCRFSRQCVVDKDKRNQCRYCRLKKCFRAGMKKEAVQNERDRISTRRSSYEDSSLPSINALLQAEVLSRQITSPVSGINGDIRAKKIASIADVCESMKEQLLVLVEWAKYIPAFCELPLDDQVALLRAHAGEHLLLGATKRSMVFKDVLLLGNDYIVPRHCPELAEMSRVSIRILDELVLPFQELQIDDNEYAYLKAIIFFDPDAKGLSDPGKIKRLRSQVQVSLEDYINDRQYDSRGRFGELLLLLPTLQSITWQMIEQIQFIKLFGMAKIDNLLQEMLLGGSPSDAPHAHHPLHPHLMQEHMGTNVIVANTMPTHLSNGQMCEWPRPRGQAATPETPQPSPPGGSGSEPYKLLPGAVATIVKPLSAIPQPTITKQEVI
Chain of Oxysterols receptor LXR-alpha (Homo sapiens) (Q13133 whole entry, looked up): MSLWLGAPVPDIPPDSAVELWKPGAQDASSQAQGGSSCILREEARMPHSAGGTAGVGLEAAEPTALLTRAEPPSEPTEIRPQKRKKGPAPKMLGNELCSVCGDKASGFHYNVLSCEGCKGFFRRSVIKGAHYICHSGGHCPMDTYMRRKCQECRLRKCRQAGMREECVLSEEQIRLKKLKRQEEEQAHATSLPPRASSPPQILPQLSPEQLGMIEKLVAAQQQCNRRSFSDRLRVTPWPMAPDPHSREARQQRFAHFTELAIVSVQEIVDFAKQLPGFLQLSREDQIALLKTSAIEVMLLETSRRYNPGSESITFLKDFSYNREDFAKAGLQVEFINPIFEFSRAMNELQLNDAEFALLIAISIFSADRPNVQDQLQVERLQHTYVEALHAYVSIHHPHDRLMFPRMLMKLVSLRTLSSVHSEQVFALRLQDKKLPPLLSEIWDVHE
Chain of Bile acid receptor (Homo sapiens) (Q96RI1 whole entry, looked up, the tested form may be a part): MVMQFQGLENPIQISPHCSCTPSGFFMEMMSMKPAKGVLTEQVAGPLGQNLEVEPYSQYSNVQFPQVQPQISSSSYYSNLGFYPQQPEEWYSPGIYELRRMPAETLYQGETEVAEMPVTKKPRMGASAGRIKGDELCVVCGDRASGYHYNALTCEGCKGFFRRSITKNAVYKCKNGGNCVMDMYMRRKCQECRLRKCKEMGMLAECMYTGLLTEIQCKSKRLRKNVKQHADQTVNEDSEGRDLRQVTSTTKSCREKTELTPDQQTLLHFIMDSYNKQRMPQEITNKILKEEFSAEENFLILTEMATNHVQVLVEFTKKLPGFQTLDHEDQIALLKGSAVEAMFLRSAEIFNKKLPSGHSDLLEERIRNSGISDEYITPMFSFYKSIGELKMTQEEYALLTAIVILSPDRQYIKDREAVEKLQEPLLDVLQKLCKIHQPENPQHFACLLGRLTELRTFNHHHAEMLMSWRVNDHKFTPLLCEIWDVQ
Chain of Transcriptional activator Myb (Homo sapiens) (P10242 whole entry, looked up): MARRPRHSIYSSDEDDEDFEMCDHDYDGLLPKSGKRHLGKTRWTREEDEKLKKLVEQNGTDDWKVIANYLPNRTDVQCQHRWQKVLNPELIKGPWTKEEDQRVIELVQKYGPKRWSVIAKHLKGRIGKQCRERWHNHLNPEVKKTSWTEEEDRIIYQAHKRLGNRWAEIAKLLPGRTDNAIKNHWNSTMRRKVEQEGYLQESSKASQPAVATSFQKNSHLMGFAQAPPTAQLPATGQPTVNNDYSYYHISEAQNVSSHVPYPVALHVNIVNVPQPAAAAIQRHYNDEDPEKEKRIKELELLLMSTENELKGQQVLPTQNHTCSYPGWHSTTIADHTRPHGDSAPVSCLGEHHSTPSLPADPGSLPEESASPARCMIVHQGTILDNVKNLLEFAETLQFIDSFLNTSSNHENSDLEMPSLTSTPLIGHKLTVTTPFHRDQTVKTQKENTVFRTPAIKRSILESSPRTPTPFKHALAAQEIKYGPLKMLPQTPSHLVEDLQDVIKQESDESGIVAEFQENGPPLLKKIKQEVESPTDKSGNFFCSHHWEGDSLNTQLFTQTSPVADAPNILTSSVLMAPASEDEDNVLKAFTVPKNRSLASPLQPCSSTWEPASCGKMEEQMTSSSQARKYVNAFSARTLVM

SMILES	outcome [1]	outcome [2]	outcome [3]	outcome [4]	outcome [5]	outcome [6]	outcome [7]	outcome [8]	outcome [9]	outcome [10]	AC50 [5]
CCN(Cc1cccc(S(=O)(=O)O)c1)c1ccc(C(=C2C=CC(=[N+](CC)Cc3cccc(S(=O)(=O)O)c3)C=C2)c2ccc(O)cc2S(=O)(=O)[O-])cc1	inactive	inactive	inactive	inactive	inactive	inactive	–	–	–	–	–
NC(=O)C(F)(F)C(F)(F)C(F)(F)C(F)(F)F	–	–	–	inactive	inactive	inactive	inactive	inactive	inactive	–	–
CC(C)OC(=O)c1ccccc1C(=O)OC(C)C	–	–	–	–	inactive	–	inactive	inactive	inactive	–	–
FC(F)(I)C(F)(F)C(F)(F)C(F)(F)I	inactive	inactive	–	inactive	inactive	inactive	–	–	–	–	–
Nc1cc(Cl)c(N)c(Cl)c1	–	inactive	inactive	–	inactive	inactive	inactive	inactive	–	inactive	–
FC(F)(F)C(F)(F)C(F)(F)C(F)(F)C(F)(F)C(F)(F)C(F)(F)C(F)(F)F	–	inactive	inactive	inactive	inactive	–	inactive	inactive	inactive	inactive	–
FC(F)(F)C(F)(F)C(F)(F)N(C(F)(F)C(F)(F)C(F)(F)F)C(F)(F)C(F)(F)C(F)(F)F	inactive	inactive	–	inactive	–	inactive	–	–	inactive	inactive	–
Oc1ccc(Nc2ccccc2)cc1	inactive	–	inactive	–	inactive	–	–	–	inactive	inactive	–
OCC(F)(F)C(F)(F)C(F)(F)F	–	inactive	inactive	inactive	inactive	–	inactive	inactive	inactive	inactive	–
CCCCOCCOCCOC(=O)CCCCC(=O)OCCOCCOCCCC	–	–	–	inactive	inactive	inactive	inactive	inactive	inactive	inactive	–
O=S(=O)(O)C(F)(F)C(F)(F)C(F)(F)C(F)(F)C(F)(F)C(F)(F)C(F)(F)F	–	inactive	–	inactive	–	–	inactive	inactive	inactive	–	–
C(=C(c1ccccc1)c1ccccc1)c1ccccc1	–	–	inactive	–	–	inactive	inactive	inactive	inactive	inactive	26.4 µM (active)
CS(C)(=O)=O	–	inactive	–	inactive	inactive	inactive	inactive	inactive	inactive	–	–
CCCCCCS	–	–	–	–	inactive	inactive	inactive	inactive	inactive	inactive	–
O=C(O)C(F)(F)C(F)(F)F	–	inactive	inactive	inactive	inactive	inactive	inactive	inactive	inactive	inactive	–
O=C(CC(=O)C(F)(F)C(F)(F)F)C(F)(F)F	–	inactive	inactive	inactive	inactive	inactive	inactive	inactive	inactive	–	–
CN(C)Cc1ccccc1O	–	inactive	inactive	inactive	inactive	inactive	inactive	inactive	inactive	–	–
CO[Si](OC)(c1ccccc1)c1ccccc1	–	–	–	inactive	–	inactive	inactive	inactive	–	inactive	–
Cc1ccc(S(=O)(=O)OCC(F)(F)C(F)(F)C(F)(F)C(F)(F)C(F)(F)C(F)F)cc1	–	inactive	inactive	inactive	inactive	inactive	inactive	inactive	inactive	–	–
O=C(O)C=C(C(F)(F)F)C(F)(F)F	–	inactive	inactive	inactive	inactive	–	inactive	–	inactive	inactive	–
O=C(O)C(F)(F)C(F)(F)C(F)(F)C(F)(F)C(F)(F)C(F)(F)C(F)(F)C(F)(F)C(F)(F)C(F)(F)C(F)(F)C(F)(F)C(F)(F)F	–	inactive	inactive	inactive	inactive	–	inactive	–	inactive	–	–
OCCCC(F)(F)C(F)(F)C(F)(F)F	–	inactive	inactive	inactive	inactive	–	inactive	–	inactive	–	–
COC(OC(C)=O)c1ccccc1 (stereo not given)	–	–	–	–	–	–	inactive	–	–	inactive	–
CCC(=O)OCCc1ccccc1	–	–	inactive	inactive	–	inactive	–	–	–	–	–

Source: PubChem BioAssay (EPA / NIEHS)
